Among all 53,000 sequences or so, about 3,700 (7%) were called active.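 The calls were made as follows: active = gene knockdowns whose robust z-score for IL-1 alpha signal is at least 2 or at most -2, so actives lie on both sides; inactive = the rest.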 The full list was thinned out, with actives kept by preference.
Test: Components of the Cytosolic LPS Sensing Pathway: Gene Identification via Genome-wide siRNA Screen;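 also: robust z of the log signal after scaling to non-targeting control siRNA wells of the plate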
Details: RAW264.7 macrophages, IL-1a HTRF, actives lie on both sides, screened at 100 nM (by protocol), cells primed 5 h with Pam3CSK4 first
Summary of the method: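 Knockdown: 100 nM siRNA, 48h, RAW264.7. Stimulation: Pam3CSK4 5 h, then LipidA via TransIT-TKO 24 h. Output: supernatant IL-1a HTRF, negative-control-normalized, log robust z-score; viability by CellTiter-Glo.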

z-score, inactive:
GGUGCAAACAGACACCAGATT against Dct -0.982
GGACACCAUGCCACAGACATT against Hlx -1.43
GGAGGAUCACCCAUCAAAUTT against Oxct1 -0.083
GGACAACAGUGGAAGGCUCTT against Serpinb1a 0.841
UUUACUAGACCUGAUGGCUTT against Olfr815 0.732
CCUUAGGUACUCUAAGGAATT against D1Pas1 -0.109
GGUAAGAAAACUGACCUUATT against Abra -0.787
GGGACAGAAAGGAAAGACUTT against Ndufb4 0.0331
GGGUGUCAUCCUUAUCCUGTT against Olfr655 -0.0528
GGAAAAAAAUGCUGUAUACTT against Insm1 -0.599
GGUUCAACGCAAAGUUCGCTT against Aldh4a1 0.347
GCAAGGUGACAUCAGAAGUTT against Flot2 -0.709
CCAAAGAUGCUCCUCACCUTT against Olfr197 -0.158
CGCAAGCCUGACAUACUGCTT against Etv3 0.382
GGAUGAGGAGAUAAAGUCUTT against Misp -0.981
GCCUAGACAAUGGUGACCUTT against Nsfl1c -0.772
GGUAGCUGUGAUAAAGCAUTT against Pcbd1 -1.81
GGAGAAGCAAACUGCACCUTT against Cacng6 1.08
CGCAGACAGAGACAACCUGTT against Casp6 -0.73
CGAGGGUCUGAAAAAUUACTT against Ighg 1.28
GUUUCAGUGCAGCCAUUACTT against Olfr518 -0.747
GGAGAUGAAGUUAAAGCGATT against Slc26a6 0.619
GGAGCCCUGUGUCUUGAGUTT against Ccl19 -0.39
GGAGCUAUACUGCUUUUCCTT against Mtmr7 1.61
GGGACUAUGACAAAACAGCTT against Atad2 0.0122
GGCCAUCAUUGUCACCGUGTT against Adra2a 0.955
GGAAUCGGUACUCUUCCACTT against Tcerg1l 0.26
GGUUAAAAUUGGCUAAAUGTT against Sertm1 1.5
GCCUAACUAUGAAACUUCGTT against Ppp1r11 0.754
CCAGAAACCAAUCUUUCUUTT against Serpinb1a -0.0285
GCACUAUCCACAUGCACAUTT against Olfr1281 0.469
CGCAUUACAUUAGCCAAAATT against Ttc28 1.21
GGAAACAACCCAAAGAAUCTT against Slc12a8 -0.343
GGUUGGAUACUCGUCUUCATT against Olfr421-ps1 1.16
GCUAGGUGAUCAGAGAACUTT against Nsl1 0.222
CGACCAGAGUGGAUACCUGTT against Ocm 1.98
CUUACGAUACAUAAGAGAATT against Zfp457 0.364
CGGGAAUCCUAUCUAUCAATT against Smox 0.762
GCCGUGUUCAUGAAUAAACTT against Glce -0.392
GGCCUCAAGUUGCUAUGCCTT against Mlxipl -0.2
GCCCUACCUUGAAUCCCAUTT against Olfr532 -1.75
GGCUUUUGAAGCCAUCAAGTT against Mrpl57 -1.2
GGUUCAGAUGUCUGAUAAATT against Mrm3 1.43
GGACACAACUCAUUUUCAGTT against Prg3 -1.61
GGAAGAUUGAAAUAGGCGATT against Mecom -1.25
GCUUUUUGAGUCUGAUUUATT against Dmgdh 0.413
GGACUAUUUCCUUUGUGGGTT against Olfr31 -1.59
GCCUCCUUUGCUUCAUUUCTT against Fcer1g 1.83
GCACGGCGAAAAAAUCUUCTT against Katnal2 -0.167
GCUAAAUUCUUUCCUGAAGTT against Rdx -1
GGCCUAUCAGAUAAAGAAGTT against Vps37b -1.04
GCUUGUAAAUGGAACGACATT against 0610012G03Rik -0.69
CCACCGAAAUCCUUAUUUUTT against Ppargc1a 0.522
GGGCUACUCAGCCUAUAGUTT against Asic4 1.22
CGUUCAUAUAGAGAACUGUTT against Naip1 0.699
GGAGAAAUUUCUGAGAAGATT against Slc51a -1.24
GGAUAUUGAUUCAGUCAAGTT against Rac2 -1.16

z-score, active:
GCAGGUUAAGUAGCUGACATT against Dync1li2 -2.37
GGAUAUGCUCUCUUGGCUCTT against Ctsk -2.07
GGCUGAAGUUACUUUGGAUTT against Nup98 -2.03
GGAACUGAUAUCAUGUACATT against Slc25a5 2.15
GGAGCUGAGGGAACCUUGUTT against Slc35c1 -2.67
GGUGCUGAGCAUGGUGUUATT against Spag4 3.17
GGAGUGGGAGAAGAUGGAATT against Mbd4 2.17
GGAAAGAUUGUACCAGUUGTT against Cmpk1 2.58
GGCAAACCAGGAAAAGGUCTT against Abhd2 -2.33
GCAUCAUUGUCAAUCAUAUTT against Olfr578 -2.25
GCAAAAUAGCCCAGUAUAATT against Pax6 -5.02
GGGCGAAAACCAUUCAAAUTT against Zfp112 3.38

— PubChem BioAssay AID1508600 (Functional Genomics Laboratory (NCATS/FGL), 2020)
